PubChem BioAssay (NCATS)
Results filed as inconclusive are left out. Values without a mark were called inactive. Activity calls are given as the source filed them. Calls come from the whole dose curve; as a rule, active = well fitted cell-killing curve with a large enough effect; inconclusive = small, poorly fitted or top-dose-only effect, or effect the other way; inactive = flat fitted curve, though single readings scatter.

Tested on: PA-1
Assay: Primary qHTS to identify gynecologic anti-cancer compounds using libraries of approved drugs and bioactive compounds (AID 1345084); note: nearly all actives have a fitted effect of over 55% in size
Settings: Gynecologic cancer cell panel viability, ATPlite luminescence, 48 h; series mostly up to 57.5 µM; activity change, negative = cytotoxicity: at the top concentration
How it was run: (§1)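 In this quantitative HTS, cell killing is estimated from loss of ATP-dependent luciferase light. Cells see five compound concentrations over a 48 h exposure.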
% is set by controls: 0 for no effect and ±100 for the full control effect; potency is the fitted concentration of half-maximal effect.

Going from `CN1CCC(=C2c3ccccc3Sc3ccccc32)CC1` to `CC(C)=CCC1C(=O)N(c2ccccc2)N(c2ccccc2)C1=O`, the “activity change, negative = cytotoxicity” value rises from -20.6% to -3.14%.

Compared with `CC(=O)N/N=C/c1ccc([N+](=O)[O-])o1`, `CN(C(=O)CN(CCO)CC(=O)N(C)C(C)(C)Cc1ccccc1)C(C)(C)Cc1ccccc1` is lower in “activity change, negative = cytotoxicity” value: 15.4% for the first, -13.6% for the second.

Tested on: SKOV3
Assay: as above
Settings: Gynecologic cancer cell panel viability, ATPlite luminescence, 48 h; series mostly up to 57.5 µM; activity change, negative = cytotoxicity: at the top concentration
How it was run: as §1

Going from `O=C1OCCN1/N=C/c1ccc([N+](=O)[O-])o1` to `CC(=O)N/N=C/c1ccc([N+](=O)[O-])o1`, the “activity change, negative = cytotoxicity” value falls from -14.4% to -19%.

First: CCN(CC)CCOC(=O)C(c1ccccc1)C1CCCCC1 (centres undefined)
Second: CCCOC(C(=O)OC1CCN(C)CC1)(c1ccccc1)c1ccccc1
The “activity change, negative = cytotoxicity” value of the first is lower: -11.5% for the first, 7.66% for the second.

First: O=C(CCCN1CCC(O)(c2ccc(Br)cc2)CC1)c1ccc(F)cc1
Second: CC(=O)c1ccc2c(c1)N(CCCN1CCC(CCO)CC1)c1ccccc1S2
The “activity change, negative = cytotoxicity” value of the first is higher: 11.8% for the first, -9.01% for the second.

Compared with `CC(O)(P(=O)(O)O)P(=O)(O)O`, `C[C@H]1C[C@H]2[C@@H]3CCC4=CC(=O)C=C[C@]4(C)[C@@]3(Cl)[C@@H](O)C[C@]2(C)[C@@]1(O)C(=O)CO` is lower in “activity change, negative = cytotoxicity” value: 0.0685% for the first, -23.3% for the second.

First: Oc1ccc(Cl)cc1Sc1cc(Cl)ccc1O
Second: O=C(COc1ccc(Cl)cc1)N1CCN(Cc2ccc3c(c2)OCO3)CC1
The “activity change, negative = cytotoxicity” value of the first is lower: -6.82% for the first, 0% for the second.

First: COC1=CC(=O)C[C@@H](C)[C@]12Oc1c(Cl)c(OC)cc(OC)c1C2=O
Second: COc1cc2c(cc1OC)C(C(C(=O)N(CCc1ccc(OC)c(OC)c1OC)CCc1ccc(OC)c(OC)c1OC)c1ccccc1)=NCC2 (centres undefined)
The “activity change, negative = cytotoxicity” value of the first is lower: 0.888% for the first, 13.6% for the second.

First: Oc1c(I)cc(I)c2cccnc12
Second: CC(C)=CCC1C(=O)N(c2ccccc2)N(c2ccccc2)C1=O
The “activity change, negative = cytotoxicity” value of the first is higher: -12.6% for the first, -26.5% for the second.

Compared with `C[C@]12CCC(=O)C=C1[C@@H]1C[C@@H]1[C@H]1[C@@H]3[C@@H]4C[C@@H]4[C@@]4(CCC(=O)O4)[C@@]3(C)CC[C@@H]12`, `C=C1C[C@H]2[C@@H]3C=C(C)C4=CC(=O)CC[C@]4(C)[C@H]3CC[C@]2(C)[C@@]1(OC(C)=O)C(C)=O` is higher in “activity change, negative = cytotoxicity” value: -8.47% for the first, 6.18% for the second.

Compared with `CC1=C(C(=O)OC(C)C)C(c2cccc([N+](=O)[O-])c2)C(C(=O)OC2CN(C(c3ccccc3)c3ccccc3)C2)=C(N)N1` (centres undefined), `COc1cccc(CCc2ccccc2OCC(CN(C)C)OC(=O)CCC(=O)O)c1` (centres undefined) is lower in “activity change, negative = cytotoxicity” value: 17.2% for the first, -0.447% for the second.

First: c1ccc(CNCCNCc2ccccc2)cc1
Second: CCN(CCCc1ccccc1)CCCc1ccccc1
The “activity change, negative = cytotoxicity” value of the first is higher: 11.5% for the first, -7.91% for the second.

Going from `CN1CCN(CCCN2c3ccccc3Sc3ccc(S(=O)(=O)N(C)C)cc32)CC1` to `CN(C(=O)CN(CCO)CC(=O)N(C)C(C)(C)Cc1ccccc1)C(C)(C)Cc1ccccc1`, the “activity change, negative = cytotoxicity” value rises from -28% to -5.6%.

For `COc1ccc(/C=C/C(=O)c2ccc(OC)cc2OC)cc1`, the Potency was 2.24 µM (active).
In the case of `CCOc1ccc(Cc2nccc3cc(OCC)c(OCC)cc23)cc1OCC`, the Potency is reported as 2.24 µM (active).
For `COc1cccc2c1C(=O)c1c(O)c3c(c(O)c1C2=O)C[C@@](O)(C(=O)CO)C[C@@H]3O[C@H]1C[C@H](N)[C@H](O)[C@H](C)O1`, the Potency was 2.82 µM (active).
